In PubChem BioAssay AID488890 (Southern Research Specialized Biocontainment Screening …, 2010):
The campaign covered roughly 320,000 compounds. About 1,300 (0.41%) were called active. Inconclusive results (about 3%) are left out. The rule behind the calls is not given here. A selection follows. Entries with a potency or affinity are not part of this list.

Test: growth inhibition of non-replicating M. tuberculosis (AID 488890);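 note: plate controls were DMSO cells for no effect and high antibiotic wells for full effect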
Conditions: Mycobacterium tuberculosis non-replicating, at 25 µM, stronger effect = higher value

| SMILES | inhibition |
| --- | --- |
| NS(=O)(=O)c1ccc(CCNC(=O)c2cccc(S(=O)(=O)N3CCCC3)c2)cc1 | 17.3% |
| S=c1[nH]nc(C2CCCCC2)n1/N=C/c1cccc(Br)c1 | -5.05% |
| O=C(c1ccco1)N1CCN(S(=O)(=O)c2ccc(Cl)cc2)CC1 | -7.62% |
| COCCCNC(=O)Nc1ccc(F)cc1F | -3.58% |
| NC(=O)COc1cc2oc(=O)c3c(c2cc1Cl)CCCC3 | -1.26% |
| CCN(CC)C(=O)c1sc(N)c(C(=O)OC(C)C)c1C | 29.4% |
| O=C(O)C1CC=CCC1C(=O)c1ccccc1 (configuration not stated) | -2.95% |
| O=c1cccccc1NN=C1CCCCCC1 | 15.8% |
| CCOC(=O)c1sc(NC(=O)CSc2n[nH]c(C)n2)nc1C | 23.3% |
| CC(=C/c1ccco1)/C=N/NC(=O)c1ccncc1 | 52.5% |
| C/C(=N\Nc1nc(-c2ccccc2O)nc2ccccc12)c1ccccc1 | 7.99% |
| CC(C)CCC(C(=O)O)C(C)CC(=O)Nc1ccn(-c2ccccc2)n1 (configuration not stated) | -10% |
| CSCCC(NC(=O)COc1ccccc1)C(=O)N(C)Cc1cccc(F)c1 (configuration not stated) | 23.5% |
| O=C(O)COc1ccc2c(-c3ccccc3)cc(=O)oc2c1 | -4.18% |
| CCN(CC)C(=O)COc1ccc2c(-c3ccccc3)cc(=O)oc2c1 | -10% |
| Cc1ccc(NC(=O)CN(C)C(=O)CSc2ccccc2F)cc1 | 1.97% |
| COc1ccc(C(CNC(=O)c2c(C)nn(Cc3ccccc3)c2Cl)N2CCOCC2)cc1 (configuration not stated) | 11.7% |
| COc1ccc(OCCC(=O)OCC(=O)NC2CCCCC2)cc1 | 39.1% |
| O=C(COc1ccc(C(=O)c2ccccc2)cc1)NC1CCCCCC1 | 55.6% |
| O=C(COc1ccccc1)NCC(=O)NC1CCCCC1 | 3.74% |
| COc1ccc(OCCC(=O)OCC(=O)NC2CCCCCCC2)cc1 | 42.5% |
| CCOc1ccc(CCNC(=O)CCc2nnc3ccc(N4CCCCC4)nn23)cc1OCC | 20.8% |
| Cc1cccc[n+]1C1C(c2ccccc2)C(C#N)=C(C(=C=[N-])C#N)NC1(O)C1CC1 (configuration not stated) | 17.4% |
| COC(=O)c1ccc(CN2CCN(C3CCCCC3)C(CCO)C2)cc1 (configuration not stated) | -2.17% |
| CCOC(=O)[C@@H]1[C@H]2COc3ccc(Br)cc3[C@H]2N2C(=O)N(c3ccc(C(F)(F)F)cc3)C(=O)[C@]12C | 37.9% |
| O=C(c1ccc(Cl)s1)N1CCCC1 | 31% |

| SMILES | inhibition |
| --- | --- |
| O=C(c1ccc(Br)s1)N1CCCC1 | 46.3% |
| Cc1ccc(NC(=O)CCC(=O)Nc2nnc(C3CCCCC3)s2)cc1 | -1.2% |
| NC(=NCCc1ccccc1)NS(=O)(=O)c1ccc2ccccc2c1 | 51.5% |
| CCC(CO)N=CC1=C(O)C(C(=O)c2ccccc2)CCC1=O (configuration not stated) | 4.93% |
| CC(=O)Nc1ccc(NC(=O)CSc2nnc(-c3cc4ccccc4o3)n2C)cc1 | -4.95% |
| COc1cc(C(=O)O)c2ccccc2n1 | -12.4% |
| COc1cccc2nc3cc(C)c(C)cc3nc12 | 39.2% |
| CC(CNC(=O)CN1C(=O)C(=O)N(C2CCCC2)C1=O)c1ccccc1 (configuration not stated) | 21.6% |
| O=C(O)C1=NN(c2ccccc2)C(=O)CC1 | 1.61% |
| COc1cc(CNCCO)cc(Br)c1OCc1ccccc1 | 28.5% |
| CCOc1cc(CNCCO)cc(Br)c1OCc1ccccc1 | 75.9% |
| COc1cc(CNCCO)cc(Br)c1OCc1ccccc1Cl | 79% |
| CCOc1cc(CNCCO)cc(Br)c1OCc1cccs1 | 73.5% |
| COCCNC(=O)COc1coc(CN2CCN(Cc3ccccc3)CC2)cc1=O | 0.19% |
| CCOc1ccc2oc(C(=O)NNC(=O)c3csc(N4CCOCC4)n3)c(C)c2c1 | 75.8% |
| Cc1cccc(C(=O)NNC(=O)c2csc(N3CCOCC3)n2)c1C | -2.47% |
| CCN(N=Nc1cccc([N+](=O)[O-])c1)c1cccc([N+](=O)[O-])c1 | -3.89% |
| CC1(C)CC(=O)C(N=Nc2cccc([N+](=O)[O-])c2)=C(O)C1 | -5.61% |
| COCC(C)n1c(SCC(=O)N2CCOCC2)nc2ccccc2c1=O (configuration not stated) | 3.46% |
| CCC(C)[C@H](NC(=O)[C@@H]1CSC2c3ccccc3C(=O)N21)C(=O)N1CCCCC1 (some centres not stated) | 12.4% |
| Oc1ccc(-c2nnc(SCc3ccccc3)o2)cc1 | 77.5% |
| O=C(CSc1nnc(-c2ccncc2)o1)c1cccc([N+](=O)[O-])c1 | 70.5% |
| CCSc1nnc(-c2ccncc2)o1 | 0.24% |
| COc1ccc(-c2nnc(SCC#CCO)o2)cc1OC | 45.7% |
| O=C(CSc1nnc(-c2ccc(O)cc2)o1)Nc1ccccc1 | 63.5% |
| OCC#CCSc1nnc(-c2ccncc2)o1 | 23.9% |

| SMILES | inhibition |
| --- | --- |
| Cc1ccc(C(=O)CSc2nnc(-c3ccccc3)o2)cc1 | 64.9% |
| O=C(O)c1ccc(-c2nnc(-c3ccc([N+](=O)[O-])cc3)o2)cc1 | -2.79% |
| CCOCCCNC(=O)c1cc2c(s1)-c1ccccc1SC2 | 9.76% |
| CC(=O)Nc1nccc(-c2cc(-c3ccccc3)no2)n1 | 2.66% |
| COc1ccccc1N(CC(O)Cn1c2ccccc2c2ccccc21)S(=O)(=O)c1ccccc1 (configuration not stated) | 31.5% |
| Cc1ccccc1C(=O)NNC(=O)c1ccc2nc[nH]c2c1 | 8.7% |
| COc1ccc(S(=O)(=O)Nc2cccc3c2O[C@H](CN(C)S(=O)(=O)c2ccc(Cl)cc2)[C@H](C)CN([C@H](C)CO)C3=O)cc1 | 51.4% |
| O=c1c2ccccc2ncn1-c1ccc(Cl)c(Cl)c1 | 1.67% |
| COc1cc(Cl)cc(C=O)c1OCC(=O)O | 8.45% |
| COc1ccc(CCNC(=O)C2CCCN2C(=O)Nc2ccc(Cl)cc2)cc1OC (configuration not stated) | 20.8% |
| Cc1ccccc1-c1nnc(SCC#N)o1 | 15.7% |
| Cc1ccc(CSc2nnc(-c3cccc4ccccc34)o2)cc1 | 14.4% |
| C=CCSc1nnc(-c2cccc3ccccc23)o1 | 5.5% |
| C#CCSc1nnc(-c2sc3ccccc3c2Cl)o1 | 71.8% |
| C#CCSc1n[nH]c(=O)n1-c1cccc(C(F)(F)F)c1 | 3.27% |
| O=C(N/N=C/c1c(O)n(-c2ccc(Cl)cn2)c(=O)c2ccccc12)C1CC1 | 6.8% |
| O=C(CCNc1n[nH]c(=O)[nH]c1=O)N/N=C\c1cccc(OCc2ccccc2)c1 | 10.7% |
| COc1ccc(CCNC(=O)c2ccc(-c3ccc([N+](=O)[O-])cc3)o2)cc1OC | 60.1% |
| COc1ccc(NC(=O)c2ccc(C(=O)c3ccccc3)o2)cc1 | -11.3% |
| Cc1ccccc1NC(=O)c1ccc(Cn2cc([N+](=O)[O-])cn2)o1 | 46.5% |
| COc1cccc(NC(=O)c2ccccc2)c1 | 4.57% |
| Cc1cc(NC(=O)c2ccc(Cn3cc([N+](=O)[O-])cn3)o2)no1 | 14.1% |
| COc1cccc(NC(=O)CC(=O)c2ccc([N+](=O)[O-])cc2)c1 | 47% |
| CC(=O)Nc1ccc(NC(=O)c2ccc(-c3ccc([N+](=O)[O-])cc3)o2)cc1 | 28.3% |
| COc1cccc(NC(=O)CNC(=O)c2ccc([N+](=O)[O-])cc2)c1 | 12.4% |
